Data reported in article PMC4336329 (PLoS ONE, 2015).
The campaign covered roughly 310,000 compounds. About 14,000 (4.5%) showed an effect of 50% or more. The effect is printed as a negative number. The sample as a whole holds a higher share of strong results than the screen did.

These compounds were tested against human ether-à-go-go-related gene (hERG) potassium channel (human, UniProt Q12809) (assay: primary screen, population patch clamp on CHO cells stably expressing hERG; higher = less effect of the substance).
human ether-à-go-go-related gene (hERG) potassium channel, sequence (Q12809 whole entry, looked up): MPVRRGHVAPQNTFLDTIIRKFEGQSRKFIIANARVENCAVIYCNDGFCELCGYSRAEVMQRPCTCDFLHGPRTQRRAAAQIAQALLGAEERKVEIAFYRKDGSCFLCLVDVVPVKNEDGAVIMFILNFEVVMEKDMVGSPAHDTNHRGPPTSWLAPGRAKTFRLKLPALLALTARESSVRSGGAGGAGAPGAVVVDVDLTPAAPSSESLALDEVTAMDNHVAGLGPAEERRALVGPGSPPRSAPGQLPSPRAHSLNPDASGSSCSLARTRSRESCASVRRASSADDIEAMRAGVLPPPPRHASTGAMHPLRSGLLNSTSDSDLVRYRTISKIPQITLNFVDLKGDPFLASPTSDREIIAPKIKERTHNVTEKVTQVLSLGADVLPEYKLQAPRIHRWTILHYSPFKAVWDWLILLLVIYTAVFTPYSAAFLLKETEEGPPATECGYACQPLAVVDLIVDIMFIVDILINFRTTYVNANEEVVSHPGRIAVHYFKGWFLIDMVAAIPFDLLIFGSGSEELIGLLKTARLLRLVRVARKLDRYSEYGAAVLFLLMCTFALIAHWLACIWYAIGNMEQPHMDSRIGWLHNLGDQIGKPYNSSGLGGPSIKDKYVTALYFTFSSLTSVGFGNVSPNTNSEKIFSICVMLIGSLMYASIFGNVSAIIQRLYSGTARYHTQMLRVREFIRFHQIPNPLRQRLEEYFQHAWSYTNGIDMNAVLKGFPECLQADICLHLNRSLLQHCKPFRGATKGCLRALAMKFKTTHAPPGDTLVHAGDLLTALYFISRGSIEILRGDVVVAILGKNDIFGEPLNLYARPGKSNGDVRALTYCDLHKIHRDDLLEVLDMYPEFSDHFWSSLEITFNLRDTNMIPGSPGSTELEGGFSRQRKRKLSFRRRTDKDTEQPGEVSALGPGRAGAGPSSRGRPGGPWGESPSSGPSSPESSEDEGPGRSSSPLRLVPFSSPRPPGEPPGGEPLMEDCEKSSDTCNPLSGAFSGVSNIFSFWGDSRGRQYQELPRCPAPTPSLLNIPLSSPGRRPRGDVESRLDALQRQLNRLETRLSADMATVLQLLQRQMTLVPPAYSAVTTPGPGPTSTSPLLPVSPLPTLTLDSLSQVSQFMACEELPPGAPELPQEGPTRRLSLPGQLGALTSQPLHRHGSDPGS
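Further: peak tail current of the secondary pulse compared with the same well before compound.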

Row | SMILES | hERG current change (%, negative = inhibition) at 10uM [%]
1 | CCCCn1c2c(c(=N)c3c1CCC3)CCC2.I | -2.48
2 | NC(=O)C1CCCN(Cc2ccc(Cl)cc2)C1 (stereo not drawn) | 0.421
3 | CCCCN(C(=O)c1ccc(-c2ccc(Cl)cc2)o1)c1c(N)n(CCC)c(=O)[nH]c1=O | 0.856
4 | O=C(c1ccccc1)c1ccc(NCCCn2ccnc2)c([N+](=O)[O-])c1 | -81.3
5 | CC(C)=CCc1c(-c2ccc(O)cc2O)oc2c3c(cc(O)c2c1=O)OC(C)(C)C=C3 | 17.6
6 | O=C(Oc1ccccc1)N(c1ccccc1)c1ccccc1 | 2.8
7 | COC(=O)c1cc(C(=O)c2cccc(Cl)c2Cl)cn1C | -43.4
8 | CSc1cccc(NC(=O)C2CCN(S(=O)(=O)c3ccc4c(c3)NC(=O)CO4)CC2)c1 | 12.3
9 | CC1CC(C)CN(S(=O)(=O)N2CCCC(C(=O)NCCCN3CCCCC3C)C2)C1 (stereo not drawn) | -9.36
10 | Cc1ccc(-n2c(=O)c3sccc3n(CC(=O)NC3CCCCC3)c2=O)cc1 | 9.86
11 | Cc1nc2sc3c(c2c(=O)o1)CCC3 | 4.18
12 | Cc1ccc(C)c(N2CCN(C(=O)C3CCCN(S(=O)(=O)c4c(C)noc4C)C3)CC2)c1 (stereo not drawn) | -11.1
13 | Nn1c(SCc2cccc(F)c2)nnc1-c1cccnc1 | 9.33
14 | C[C@H]1CCC(=O)N([C@H](CSc2ccc(Br)cc2)Cc2ccccc2)CC1 | 7.31
15 | COc1cc(/C=C2\C(=O)NN(c3ccccc3)C2=O)cc([N+](=O)[O-])c1O | 22
16 | O=[N+]([O-])c1ccccc1/C=C/C=N/Nc1ccc(S(=O)(=O)Nc2ccc(Cl)cc2)cc1[N+](=O)[O-] | 20.8
17 | CCOC(=O)CC(=O)CSc1nc2c(sc(=S)n2-c2ccc(C)c(C)c2)c(=O)[nH]1 | -10.7
18 | COC(=O)CCC(=O)OC1(C)C(=O)C2=CN(C3CCCC3)C(c3ccc(OC)cc3)=CC2=C(Br)C1=O (stereo not drawn) | -52.6
19 | Cc1ccc(OCCCCn2cnc3ccccc32)c(C)c1.O=C(O)C(=O)O | -20.5
20 | CCCCn1c(=O)n(Cc2cccc(F)c2)c(=O)c2c1ncn2Cc1ccco1 | -14.7
21 | COc1ccc(SC[C@H](CC(C)C)N2CCN(CCc3ccccc3)CCC2=O)cc1 | -71.3
22 | Cc1sc2ncnc(N3CCN(S(=O)(=O)c4ccc(F)cc4)CC3)c2c1C | -50.9

Row | SMILES | hERG current change (%, negative = inhibition) at 10uM [%]
23 | Cc1ccc(C(=O)NCCCN2CCOCC2)c(Cl)c1 | 13
24 | Oc1ccccc1-c1nc(N2CCN(Cc3ccccc3)CC2)c2ccccc2n1 | 10.5
25 | CC1=C(C(=O)OC2CCC(C)CC2)C(c2ccc(O)c([N+](=O)[O-])c2)NC(=O)N1 (stereo not drawn) | -0.635
26 | O=C(O)C(=O)O.O=C(c1ccccc1)c1ccc(OCCCCN2CCCCC2)cc1 | -52.6
27 | COc1ccc(S(=O)(=O)NCC(c2ccc(C)cc2)N2CCN(C)CC2)cc1OC (stereo not drawn) | -25.6
28 | CS(=O)(=O)N(C(=O)NC(=O)NC1CCS(=O)(=O)C1)C1CCCCC1 (stereo not drawn) | 4.13
29 | FC(F)(F)c1ccc(N2CCN(c3ncnc4c3nnn4Cc3ccccc3)CC2)nc1 | -2.11
30 | CCN(Cc1ccncc1)C(=O)c1cc(COc2ccc(F)cc2F)on1 | -36
31 | O=C(CN1CCOCC1)N/N=C/c1ccc(-c2ccc(C(=O)O)cc2)o1 | -12
32 | COc1cccc(NC(=O)C2CCN(S(C)(=O)=O)CC2)c1 | -7.92
33 | CCOC(=O)C1(C)NC(c2ccco2)C2C(=O)N(c3ccccc3)C(=O)C21 (stereo not drawn) | 10.4
34 | O=C(Cc1ccc(Cl)cc1)N1CCN(C(=O)c2ccco2)CC1 | -12.8
35 | C/C(=N\NC(=O)CCC(=O)O)c1c(-c2ccccc2)c2cc(Br)ccc2[nH]c1=O | 6.72
36 | CCOC(=O)N1CCN(Cc2nc3ccc([N+](=O)[O-])cc3c(=O)n2-c2ccc(OC)cc2OC)CC1 | -46.1
37 | C=C[C@]1(C)C[C@@H](OC(=O)CSCCN(CC)CC)[C@]2(C)C(C)CC[C@]3(CCC(=O)[C@H]32)[C@@H](C)[C@@H]1O.O=C(O)/C=C/C(=O)O (stereo partly drawn) | -68.3
38 | O=S(=O)(c1ccc(NC2CCCCC2)cc1)N1CCOCC1 | -23.7
39 | CN(C)CCCN(C(=O)c1ccc(S(=O)(=O)N(C)C2CCCCC2)cc1)c1nc2ccc(Br)cc2s1.Cl | 2.39
40 | CC1Cc2ccccc2N1S(=O)(=O)c1cccc(C(=O)NCCCn2ccnc2)c1 (stereo not drawn) | -50.1
41 | COc1cc(OC)c(OC)cc1CNC(C)C(O)c1ccccc1.Cl (stereo not drawn) | 12.6
42 | O=C(OCc1ccc([N+](=O)[O-])cc1)C1CCN(S(=O)(=O)c2ccccc2)CC1 | -37.3
43 | S=C(Nc1ccccc1)N1CCN(C2CCCCC2)CC1 | -2.89
44 | Cc1ccc(C)c(NC(=S)NNc2ccc(F)cc2F)c1 | 5.57

Row | SMILES | hERG current change (%, negative = inhibition) at 10uM [%]
45 | COc1ccc(-c2cc(C(=O)NCCCn3ccnc3)c3ccccc3n2)c(OC)c1 | -32
46 | O=S1(=O)CCOC[C@H](Cc2ccccc2)N1Cc1ccccc1 | -37.8
47 | Cc1ccc(S(=O)(=O)Nc2c(C)nn(C)c2C)cc1 | -4.07
48 | O=C(N/C(=C\c1ccc2c(c1)OCO2)C(=O)N1CCOCC1)c1cccs1 | -42.8
49 | CC1(OC(=O)CCc2ccccc2)C(=O)C=C2C=C(c3ccc(C#N)cc3)N(CC3CC3)C=C2C1=O (stereo not drawn) | -44.6
50 | COc1ccc(Cn2c(=O)[nH]c3cc(OC)c(OC)cc3c2=O)cc1 | 7.17
51 | CC(C)c1ccccc1NC(=O)COC(=O)Cc1c[nH]c2ccccc12 | 7.28
52 | N#Cc1cc2c(nc1SCC(=O)Nc1ccc(Cl)cc1)C1CCN2CC1 | -7.69
53 | O=C(COc1ccc(-c2ccccc2)cc1)N1CCN(C(=O)c2cccnc2)CC1 | -57.9
54 | CSc1ccccc1OCc1cc(C(=O)N2CCC(Oc3cccnc3)CC2)no1 | -37.4
55 | CN(CC(=O)Nc1ccccc1Br)C(=O)CN1CCN(Cc2ccc(Cl)cc2)CC1 | -66.9
56 | CCOC(=O)N1CCN(c2nc(-c3ccc(Cl)cc3)cs2)CC1 | -8.2
57 | Cc1ccc(C(=O)NCCc2nc3ccccc3[nH]2)cc1[N+](=O)[O-] | -31.8
58 | N=c1c(C(=O)NCc2ccc3c(c2)OCO3)cc2c(=O)n3ccccc3nc2n1CC1CCCO1 (stereo not drawn) | -79.5
59 | Cc1ccc(C(NC(=O)N2CCCC2)C(Cl)(Cl)Cl)cc1F (stereo not drawn) | 19.1
60 | CN(C)CCCN(C(=O)c1ccco1)c1nc2ccc(F)cc2s1.Cl | -70.5
61 | Cc1ccccc1NC(=O)CN1CCC(n2nnc3ccccc32)CC1 | -38.8
62 | Cc1ccc2cc(CN(CCCN(C)C)C(=S)NCc3ccccc3)c(=O)[nH]c2c1C | -50.3
63 | COC(=O)c1ccccc1NC(=O)c1ccc(COc2ccc(C)c(C)c2)o1 | 11.9
64 | Cc1cc(N2CCN(c3nc4ccccc4s3)CC2)n2ncnc2n1 | -77.6
65 | O=C(Nc1ccc(N2CCN(C(=O)c3ccc(Cl)cc3)CC2)cc1)c1ccc(Br)o1 | -75.3
66 | O=C(Nc1cccc2ccccc12)/C(=C/c1ccc([N+](=O)[O-])cc1)NC(=O)c1ccccc1 | -55.6
